Structures are written as SMILES. Measured potencies and affinities stand elsewhere. Inconclusive results are not listed. Active and inactive are the calls of the source.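 The calls were made as follows: active = in every test run, a fitted half-maximal concentration for signal decrease at or below twice the highest tested concentration; inconclusive = runs disagree, flat 30 to 70% decrease, or poor fit; inactive = the rest.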

The experiment in a line: activation of miR-122 Renilla sensor silencing – cell-based, Huh7 psiCHECK-miR122, Renilla luciferase, cherry-picked, dose response (AID 651956).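 Also: Renilla luciferase from a miR-122 sensor reporter so lower signal means miR-122 activation.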 The conditions noted are these: Huh7 psiCHECK-miR122 Renilla luciferase reporter, 48 h; series mostly up to 35 µM.
For `C/C=C/c1ccc([C@H]2[C@@H](CO)N[C@@H]2CN(CC)C(=O)CN2CCOCC2)cc1`, the compound was classed as inactive.
Turning to `COc1cccc(COc2cc3ccccc3nc2C)c1`, the result was inactive.
Consider `O=C(COC(=O)Cc1ccc(S(=O)(=O)N2CCOCC2)s1)Nc1ccc2c(c1)OCO2`, for which the outcome was inactive.
For `N#CC1=C(N)Oc2c(ccc3cccnc23)C1c1ccccc1` (stereo not drawn), the result was inactive.
As for `CCN(C[C@H]1N[C@H](CO)[C@H]1c1ccc(C2=CCCC2)cc1)C(=O)c1cccnc1`, the call was inactive.
Regarding `CCCC(=O)Nc1ccc2c(c1)C(=O)N(C)[C@H]1CC[C@H](CC(=O)NCCN3CCCCC3)O[C@@H]1CO2`, the call was inactive.
The entry for `CN(C)CCNc1nc2sc3c(c2c(=O)n1CCc1ccccc1)CCCCC3` is “inactive”; for `O=C(Nc1ccc(Cl)c(C(F)(F)F)c1)c1ccco1` it is “inactive”; for `COc1cccc(CNC(=O)C[C@@H]2CC[C@@H]3[C@H](COc4ccc(NC(C)=O)cc4C(=O)N3C)O2)c1` it is “inactive”.
On to `C[C@@H]1CN([C@@H](C)CO)S(=O)(=O)c2ccc(-c3ccccc3F)cc2O[C@@H]1CN(C)Cc1cccnc1`, for which the compound was classed as inactive.
`CCCCNc1cc(C)nc(NCc2ccccc2)n1`: the call was inactive.
The entry for `CCNC(=O)C[C@H]1CC[C@H]2[C@H](COc3ccc(NC(=O)Nc4cccc(OC)c4)cc3C(=O)N2C)O1` is “inactive”; for `O=C(Cn1c(=O)c2ccccc2n(CC(=O)N2CCCCC2)c1=O)N1CCCCC1` it is “inactive”.
The entry for `CNC(=O)C[C@H]1CC[C@H]2[C@@H](COc3ccc(NC(=O)C(C)C)cc3C(=O)N2C)O1` is “inactive”.
Consider `CCNC(=O)Nc1ccc2c(c1)C(=O)N(C)[C@H]1CC[C@@H](CC(=O)NCCOC)O[C@@H]1CO2`, for which the compound was classed as inactive.
The entry for `CC(=O)N1[C@H](CO)[C@@H](c2ccccc2)[C@H]1CN(C)C(=O)CN1CCOCC1` is “inactive”; for `O=C(Nc1ccc(F)cc1)N1C[C@H]2[C@@H](c3ccccc31)[C@H](CO)N2C(=O)c1ccncc1` it is “inactive”; for `COc1ccc(-c2c(C(C)=O)c(C)nc3sc4c(c23)NC(c2ccccc2)NC4=O)cc1` (stereo not drawn) it is “inactive”.
Take `C[C@H](CO)N1C[C@H](C)[C@@H](CN(C)CC2CCCCC2)OCCCC[C@H](C)Oc2ccc(NC(=O)Nc3cccc4ccccc34)cc2C1=O`: the compound was classed as inactive.
To `Cc1ccc(OCCN2CCN(c3ncnc4sc(C)c(C)c34)CC2)cc1` belongs “inactive”; to `Cc1cc(CN(C)C(=O)c2cc(COc3ccc4ncccc4c3)on2)on1`, “inactive”; to `CN1C(=O)c2cc(NC(=O)Cc3ccccc3)ccc2OC[C@H]2O[C@H](CC(=O)O)CC[C@H]21`, “inactive”.
The entry for `CCCC(=O)Nc1ccc2c(c1)C(=O)N(C)[C@@H]1CC[C@H](CC(=O)NCc3cccc(F)c3)O[C@H]1CO2` is “inactive”.
Regarding `O=C(Nc1ccccc1F)N1[C@H](CO)[C@@H]2c3ccccc3NC[C@@H]21`, the outcome was inactive.
The entry for `COC(=O)C[C@@H]1CC[C@H]2[C@@H](COc3ccc(NC(=O)Nc4ccccc4C)cc3C(=O)N2C)O1` is “inactive”; for `CN1C(=O)c2cc(NC(=O)Nc3ccc(Cl)cc3)ccc2OC[C@@H]2O[C@@H](CC(=O)NCCN3CCCCC3)CC[C@H]21` it is “inactive”; for `CO[C@@H]1CN(C)C(=O)c2ccc(NS(C)(=O)=O)cc2OC[C@H](C)N(C(=O)CN(C)C)C[C@@H]1C` it is “inactive”.
To `COCC(=O)N1[C@H](CO)[C@@H](c2ccccc2)[C@H]1CNC(=O)c1ccccn1` belongs “inactive”; to `COc1ccc(-c2ccc(C#N)c(OC(=O)c3c(Cl)cccc3Cl)n2)cc1`, “inactive”; to `Fc1ccccc1-c1nc(-c2ccncc2)no1`, “inactive”.
As to `Cc1cc(C)n(C(=O)Cn2nc(C)c(Br)c2C)n1`, the compound was called inactive.
For the compound `C/C=C/c1ccc([C@@H]2[C@@H](CNC(=O)c3ccncc3)N(C(=O)CC)[C@H]2CO)cc1`, the compound was called inactive.
The entry for `Cc1cc(C(=O)Nc2ccc3c(c2)C(=O)N(C)[C@H]2CC[C@H](CC(=O)N[C@@H](C)c4ccccc4)O[C@H]2CO3)no1` is “inactive”; for `COCC(=O)NC[C@H]1N[C@H](CO)[C@H]1c1ccc(C2=CCCC2)cc1` it is “inactive”; for `C/C=C/c1ccc([C@H]2[C@@H](CO)N[C@@H]2CN(C(=O)c2ccccc2F)C(C)C)cc1` it is “inactive”.
The entry for `O=C(N/N=C/c1ccco1)c1cccc(N2CCCC2=O)c1` is “inactive”; for `COCC(=O)N1[C@H](CO)[C@H]2c3ccccc3N(C(=O)c3ccccc3F)C[C@H]21` it is “inactive”.
To `CCC(=O)N1[C@H](CO)[C@@H](c2ccccc2)[C@H]1CN(C(C)C)S(C)(=O)=O` belongs “inactive”.
